Most compounds without a hit are left out; they make up all but 4% or so of the library.
TWEAK-Fn14 inh: blocks TWEAK-Fn14 interaction in a reporter cell assay; TWEAK-stimulated Fn14 reporter cells, luciferase luminescence, 8 h; inhibition, % at 10 µM; 2% of 360,000 active; in the data active = inhibition above about 50%
KKLEB tox: CF airway cell cytotoxicity counter-screen; KKLEB CF airway cells viability, ATPlite luminescence, overnight; hits give low values; cells stimulated with P. aeruginosa culture filtrate; activity change (cytotoxicity), % at 5 µM; 0.36% of 360,000 active;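 active = corrected activity change at or below -50% at 5 µM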
TROY NFkB inh: inhibitors of TROY-dependent NF-kB signaling. Q293 LMP1-TROYcd NF-kB luciferase reporter, 4 h. inhibition, % at 10 µM. 0.98% of 360,000 active;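 active = compounds whose plate-normalised and pattern-corrected inhibition of the luciferase reporter signal at the single screening dose is 50% or more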
Peg3 prom inh: reduces Peg3 promoter-driven luciferase expression in HeLa. HeLa PEG-Prom luciferase reporter, luminescence, overnight. inhibition, % at 20 µM. 1.7% of 360,000 active;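 active = inhibition of at least 50% at 20 µM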
CF NFkB block: inhibitors of cystic fibrosis induced NF-kB; KKLEB NF-kB-GFP reporter, PAF-induced, GFP fluorescence overnight; inhibition, % at 5 µM; 0.86% of 360,000 active; AID 588850;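 active = at least 50% inhibition at 5 µM, scaled per plate between neutral and stimulator controls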;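 also: PAF is a Pseudomonas aeruginosa culture filtrate used as stimulus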
HIF-2a block: HIF-2a inhibition. 786-0 RCC cells HIF-2a reporter, luciferase luminescence, overnight. inhibition, % at 18.8 µM. 0.72% of 360,000 active. AID 624352;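 active = inhibition of the luminescence signal of 40% or more relative to plate controls, in a single-dose primary screen at 18.75 µM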
A number is an active result; 0 = inactive; - = no result given.

SMILES	TWEAK-Fn14 inh	KKLEB tox	TROY NFkB inh	Peg3 prom inh	CF NFkB block	HIF-2a block
Cc1cc(N2CCN(Cc3nc(-c4ccc(Cl)cc4)oc3C)CC2)cc(C)n1	0	0	0	0	0	0
O=C(NC(=S)Nc1ccccc1N1CCCC1)c1ccccc1Br	0	0	0	0	0	0
O=C(NCc1ccc(F)c(F)c1)c1cccc2c(-c3cccnc3)coc12	0	0	0	0	0	0
CC(C)C[C@H]1CN([C@@H](CC(C)C)CN2CCCC2CN2C(=S)NC[C@@H]2Cc2ccc(O)cc2)C(=S)N1CC1CCCCCC1 (some centres not stated)	0	0	0	90.8	0	0
COc1ccc(Cl)cc1NC(=O)CN1CCC(n2nnc3cc(C)ccc32)CC1	0	0	0	85.9	0	0
CCc1ccc2nc(N(CCCN(C)C)C(=O)c3ccc(S(=O)(=O)N4CCCC4)cc3)sc2c1	0	0	0	0	0	0
CCCOc1ccc(-c2c(C(=O)N/N=C/c3ccncc3)nnn2-c2nonc2N)cc1	0	0	0	0	0	0
COC(=O)Nc1ncc(CN2CCc3ccccc3C2)s1	0	0	0	0	0	0
CCCn1c(NC(=O)C2CCN(C(=O)c3ccccc3C)CC2)nc2ccccc21	0	0	0	0	0	0
Cc1c(C(=O)O/N=C(\N)c2ccccn2)cccc1[N+](=O)[O-]	67	0	0	0	0	0
Cc1ccc(S(=O)(=O)Nc2cc(C(F)(F)F)ccc2N2CCOCC2)cc1	0	0	0	0	0	0
O=S(=O)(c1ccc(Cl)cc1)N1CCSC1c1ccco1 (configuration not stated)	0	0	67	0	0	0
Nc1cc2nc3ccccc3oc-2cc1=O	0	0	0	0	53	0
CCC(c1ccc(O)cc1)C(CC)c1ccc(O)cc1 (configuration not stated)	0	0	52.4	0	0	0
Cc1cc(C)cc(NC(=S)N2CCN(c3ccccn3)CC2)c1	0	0	0	0	0	0
COc1ccc(-c2cc(C(=O)NCC(c3ccccc3)N(C)C)c3ccccc3n2)cc1OC (configuration not stated)	0	0	0	0	0	0
Cc1cc(C)c(-c2csc(NC(=O)/C=C/c3cccs3)n2)c(C)c1	69	-62	0	0	58	0
Cc1ccccc1Cn1cnc2c(NS(C)(=O)=O)c(C)c(C)cc21	0	0	0	0	0	0
COc1ccc(OC)c(NC(=O)C2(C)CCN2C(=O)Cc2ccc(Cl)cc2Cl)c1 (configuration not stated)	65	0	0	0	0	0
Cc1ccc(S(=O)(=O)N2C[C@H]3n4c(=O)ccc(=O)n4C[C@H](OC(=O)NCC4CCCCC4)[C@@]3(O)C2)cc1	61	0	0	94	0	0
O=[N+]([O-])c1cccc(C2Nc3ccccc3CO2)c1 (configuration not stated)	0	0	0	0	0	0
CCOC(=O)c1c(NC(=O)C(NCCN(C)C)c2ccccc2)sc2c1CCCC2 (configuration not stated)	0	0	0	106.1	0	0
Cc1ccc(S(=O)(=O)Nc2ccc3c(c2)C(=O)N([C@@H](C)CO)C[C@@H](C)[C@@H](CN(C)C(=O)NC(C)C)OCCCC[C@H](C)O3)cc1	0	0	0	0	0	0
CCc1nc2ccc(C(=O)Nc3ccc4c(c3)OCC(=O)N4)cn2c1N(C)C(=O)C1CCCCC1	0	0	0	0	0	0
O=C(O)c1ccc(NS(=O)(=O)/C=C/c2ccccc2)cc1O	0	0	0	0	0	0
SMILES	TWEAK-Fn14 inh	KKLEB tox	TROY NFkB inh	Peg3 prom inh	CF NFkB block	HIF-2a block
Cc1n[nH]c(C)c1S(=O)(=O)Nc1ccc2c(c1)OCCO2	82.0	0	62.8	0	0	0
COc1cccc(/C=N/Nc2nc3ccccc3n3cnnc23)c1	0	0	0	0	0	0
CCOC(=O)CC(=O)CSc1nc2sc(C)cc2c(=O)n1Cc1ccco1	0	0	0	0	0	0
O=S(=O)(NC1CCCCCC1)c1cccc2cccnc12	0	0	0	0	0	0
CC[C@H](C)C1OC(=O)[C@@H](C)[C@@H](CC)NC(=O)[C@H](C)N(C)C(=O)C(C)(C)C(=O)C(C)NC(=O)[C@H](Cc2ccc(OC)cc2)N(C)C(=O)[C@H](C(C)C)N(C)C(=O)CNC(=O)[C@H](CC(C)C)N(C)C(=O)CNC1=O (some centres not stated)	0	-94	54	92	96	0
COc1cc(-c2nc(-c3ccccc3)c(-c3cccs3)[nH]2)cc(OC)c1O	0	0	0	0	0	0
COc1ccc(NC(=O)CCc2c(C)nc3nc(CNC(=O)c4cccc(F)c4)nn3c2C)cc1OC	0	0	0	0	0	0
CC1=NOC(=O)/C1=C\c1ccc(-c2cc(Cl)ccc2Cl)o1	101.2	0	0	101.2	66.1	0
CCCCC(=O)Nc1cc2nn(-c3ccc(OC)cc3)nc2cc1C	0	0	0	0	0	0
Cc1cc(C(=O)CN2C(=O)C(=O)N(Cc3ccccc3)C2=O)c(C)n1-c1ccccc1F	0	0	0	0	0	0
CCSc1nc(N2CCCCC2)c2c(c1C#N)CCCC2	94	0	-	0	0	0
Cc1ccc(Cl)cc1N1CCN(C(=O)CSc2nnc3n2C(C)(C)Cc2ccccc2-3)CC1	96	0	72	0	0	0
O=C(/C=C/c1ccccc1)OCCN=C1NS(=O)(=O)c2ccccc21	0	0	0	0	0	0
CCc1ccc(C(C(=O)NC2CCCC2)N(C(=O)/C=C/C(=O)Nc2cc(C)on2)c2ccccc2C)cc1 (configuration not stated)	56	0	0	0	0	0
Cc1ccc(C2C3=C(CC(C)(C)CC3=O)NC3=C2C(=O)CC(C)(C)C3)o1	83.8	0	-	0	0	0
O=C(COC(=O)c1cccc(S(=O)(=O)N2CCOCC2)c1)Nc1ccc2c(c1)OCO2	0	0	0	0	0	0
COc1cccc(N=c2oc3ccc(OC)cc3cc2-c2nc3ccccc3[nH]2)c1	62.0	0	0	0	0	0
Cc1ccc2nc(-c3ccc(NC(=S)NCC(C)(C)CN(C)C)cc3)sc2c1	0	0	0	60	0	0
O=C(Nc1nc2ccc(Br)cc2s1)c1ccco1	0	0	0	0	0	0
CCOc1ccccc1/C=N/n1nnnc1N	73.6	0	0	0	0	0
COc1cc2[nH]c3c(N4CCN(c5ccc(Cl)cc5)CC4)ncnc3c2cc1OC	0	0	0	0	0	0
c1cncc(-c2nnc3sc(C4CCCCC4)nn23)c1	0	0	0	0	0	0
O=C1C(Cl)=C(NCCN2CCCCC2)C(=O)c2ccccc21	93	0	54	99	75	87
CCN(CC)CCOC(=O)C(c1ccccc1)C1CCCCC1 (configuration not stated)	0	0	0	0	0	0
COc1cc2c(cc1[N+](=O)[O-])-c1ccc([N+](=O)[O-])cc1C2=NO	0	0	0	52	0	0
COc1ccc2[nH]c(-c3cccc(F)c3)cc(=O)c2c1	0	0	0	0	55.7	0
O=c1c(Cc2ccc(F)cc2)c(O)ccn1Cc1ccco1	0	0	0	0	0	0
Clc1ccc(-n2ncc3c(NCC4CCCO4)ncnc32)cc1 (configuration not stated)	60	0	0	0	0	0
